Test results from ChEMBL document CHEMBL3988442, “University of Dundee, Small-Polar-MMV Screening Library” (2021).
In all, about 48,000 compounds went through this assay and about 13,000 (27%) showed an effect of 50% or more. Some of the results follow.

What follows are molecules tested on Wolbachia pipientis (assay: Anti-Wolbachia Cell-Based Screen). Conditions: 5 µM.
Assay type: functional
Parameters: scale not given: in the data most compounds retested in dose-response had high values

| Compound | Percent Effect |
| --- | --- |
| CCCc1cc(N2CCC(NC3CCS(=O)(=O)C3)CC2)nc(C)n1 (stereo unspecified) | -13.12% |
| CCN(C)Cc1cccc(CNC(=O)CSCc2ccccn2)c1 | 99.73% |
| CSCc1noc(CN(C)C(C)c2nc(C)sc2C)n1 (stereo unspecified) | -2.011% |
| CNc1cc(C)nc(N2CCC3(CC2)[C@H](O)C[C@@H]3OCCN(C)C)n1 | -28.04% |
| O=C(O)C(F)(F)F.O=C(c1ccncc1)N1CCC2(CC1)C(=O)Nc1ccccc12 | -18.03% |
| COCCN1CCC2(CCN(Cc3nccs3)CC2)C1=O | -0.9039% |
| O=C(c1csc(-c2cccs2)n1)N1CCCC1Cn1cccn1 (stereo unspecified) | 4.192% |
| Cc1nc[nH]c1CN1CCCC(CNC(=O)c2ccc(N)nc2)C1 (stereo unspecified) | -15.92% |
| CC(=O)N1CCN(Cc2nccs2)CC2(CC(=O)N(C)C2)C1.O=C(O)C(F)(F)F (stereo unspecified) | 92.61% |
| CCc1noc(CS(=O)(=O)Cc2ccccc2C)n1 | 2.156% |
| CCNc1cc2c(nn1)CCN(C(=O)C1Cc3ccccc3S1)C2 (stereo unspecified) | -4.507% |
| CNc1cncc(C2CCN(C(=O)c3cnco3)CC2)n1 | 87.6% |
| CCCN1CCCC2(CCN(Cc3cncn3C3CCCC3)C2)C1=O (stereo unspecified) | 1.607% |
| O=C(Cc1cccs1)NCC1(O)CCc2ccccc2C1 (stereo unspecified) | 1.555% |
| N#Cc1ccc(NCCCOCC2CCCO2)c(F)c1 (stereo unspecified) | -11.95% |
| CS(=O)(=O)NC[C@]12COC[C@H]1CN(C(=O)CCc1ccccc1)C2 | -0.4913% |
| CC(C)c1nc(C2CCCN(C(=O)CCCn3cccn3)C2)no1 (stereo unspecified) | 95.04% |
| CNC(=O)CN1CC[C@H]2CN(C(=O)c3ccccc3C)C[C@H]2C1.O=C(O)C(F)(F)F | 117.7% |
| Cc1cc(C)c(C(=O)NCCNc2ncnc3ccccc23)c(=O)[nH]1 | -7.4% |
| O=C(C1CCOCC1)N(CCc1ccccc1)C1CCOC1 (stereo unspecified) | -13.84% |
| COc1cccc(N2CCN(C(=O)C(C)Oc3ccccc3)CC2=O)c1 (stereo unspecified) | 9.152% |
| O=C(NCc1ccco1)N1CCCCC1c1nc(C2CC2)no1 (stereo unspecified) | 74.85% |
| CC(C)Oc1cccc(CN(C)C(=O)Cc2ccon2)c1 | 7.051% |
| O=C(O)C(F)(F)F.O=C1[C@H]2CN(S(=O)(=O)c3ccccc3)C[C@H]2CN1Cc1cccnc1 | 108.5% |
| NC(=O)C1CCCN(C(=O)c2cnc3c(cnn3C3CCCC3)c2)C1 (stereo unspecified) | -9.879% |
| N#CC1(C(=O)N2CCN(c3nccs3)CC2)CCCCC1 | -10.71% |

| Compound | Percent Effect |
| --- | --- |
| Cc1noc(C)c1CNC(=O)C1(NS(C)(=O)=O)CCCCC1 | -47.58% |
| Cc1cc(C2CCCN(CCCS(N)(=O)=O)C2)n[nH]1 (stereo unspecified) | 116% |
| COc1ccc2cccc(CC(=O)NCCCc3n[nH]c(C)n3)c2c1 | -4.195% |
| COCCN(Cc1cccc(O)c1)Cc1ccccc1F | 0.04507% |
| CC(C)OCCS(=O)(=O)N1CCCC1c1cccc(N(C)C)c1 (stereo unspecified) | 4.069% |
| CCOCC(=O)N1CCC2(CC1)CC(c1ccccc1)CO2 (stereo unspecified) | 118.3% |
| CCCn1ncc2c(C(=O)Nc3cnn(CC)c3C)cc(C3CC3)nc21 | 3.978% |
| Cn1cccc1CN1CCC2(CCCN(C(=O)c3cnccn3)C2)C1.O=C(O)C(F)(F)F (stereo unspecified) | -0.2095% |
| Cc1ncc(CC(=O)N2CCC3(CCC(=O)N(CCO)C3)CC2)c(=O)[nH]1 | 13.05% |
| CCN(C(=O)c1cccc2c1OCO2)c1ccc(Br)cn1 | -0.9868% |
| CN(C)S(=O)(=O)c1ccc(CN2CCCC2c2ccc[nH]2)o1 (stereo unspecified) | -2.919% |
| O=C(O)C(F)(F)F.O=C([C@@H]1CC[C@@H]2[C@@H](CCN2c2ccncn2)O1)N1CCCCO1 | 117.6% |
| Fc1cccc(N2CCc3ncnc(N4CCOCC4)c3CC2)c1 | 24.23% |
| Cc1nccn1C1CCCN(C(=O)c2ccc3c(c2)nnn3C)C1 (stereo unspecified) | -0.6055% |
| COc1ccc(NC(=O)c2cccc(OC)c2OC)cc1 | -22.1% |
| N#CCCN(CC1CCCO1)C(=O)c1ccc2nonc2c1 (stereo unspecified) | 113% |
| Cc1cnc(N2Cc3nccn3CC(Cn3ncccc3=O)C2)nc1.O=C(O)C(F)(F)F (stereo unspecified) | 104.6% |
| CCN(CC)c1nc2sc(C(=O)NCC(=O)OC)cc2s1 | -6.557% |
| CCn1c(=O)c2cc(S(N)(=O)=O)ccc2n(CC)c1=O | 133.6% |
| CCc1nn(C)c(Cl)c1CN1CCCC2(CC1)CN(C)C(=O)O2 (stereo unspecified) | 89.96% |
| CN1CCN(Cc2ccccc2CNC(=O)c2ccc(Cl)cc2F)CC1 | -10.17% |
| Cn1cc(CN2CC[C@@H]3O[C@H](C(=O)N4CCOCC4)C[C@@H]32)cn1 | 5.245% |
| CN(C)C(=O)CCC1CCCN(Cc2ccc(-c3cccnc3)cc2)C1 (stereo unspecified) | -4.388% |
| CCNC(=O)[C@@H]1C[C@@H](NC(=O)c2ccc(C)cc2O)CN1CCCSC | 82.24% |
| Cc1ncc2c(n1)CN(CC(=O)Nc1cc(C)on1)CC2 | 138% |
| COc1cccnc1NC(=O)COC1CCCC1 | 13.24% |

| Compound | Percent Effect |
| --- | --- |
| CN(C)C(=O)N1C[C@@H]2COC[C@]2(c2nnc(C3CC3)o2)C1 | 1.303% |
| COc1ccc(-c2cc(C3CCCCCN3S(=O)(=O)N(C)C)on2)cc1 (stereo unspecified) | -9.2% |
| COc1cccc2c1OCC(C(=O)NCCc1nc3c(s1)CCC3)C2 (stereo unspecified) | 3.483% |
| Cc1nc(C(=O)N2CCN(C(C)c3ccccc3F)CC2)cs1 (stereo unspecified) | -7.061% |
| O=C1OCCC1N1CCN(c2cnccn2)CC1 (stereo unspecified) | -13.03% |
| C1CCC(NCC2(N3CCOCC3)CCSC2)C1 (stereo unspecified) | -110.3% |
| NC(=O)CSCC(=O)N1CCc2cc(Cl)cc(Cl)c2C1 | -10.26% |
| COCCO[C@H]1CCN(C(=O)c2ccno2)[C@H]1Cc1ccncc1.O=C(O)C(F)(F)F | -8.897% |
| c1n[nH]cc1CCCN1CCC(OC2CCCCC2)CC1 | 7.391% |
| Cc1cc(C(=O)NCC(=O)NC(c2ncccc2C)C(C)C)c(C)o1 (stereo unspecified) | -6.286% |
| O=C(O)c1cn(CC2CCCN(c3ccc4ccccc4n3)C2)nn1 (stereo unspecified) | -23.62% |
| CCn1cc(C(=O)NCC(C)(CC)N2CCOCC2)c2ccccc21 (stereo unspecified) | 6.626% |
| Cn1ncc2c(=O)[nH]c(CN3CCCC3c3cccs3)nc21 (stereo unspecified) | -2.053% |
| CN(C)C1CCN(c2cc(-c3ccccc3)nc3ccnn23)C1 (stereo unspecified) | -6.733% |
| CN(C)C(=O)CCNC(=O)NCc1ccc(Br)cc1Cl | 9.255% |
| O=C(Nc1ccc2scnc2c1)N1CCN([C@H]2CCCC[C@@H]2O)CC1 | -4.588% |
| O=C(c1cnc2c(cnn2C2CCCC2)c1)N1CCN(CCO)CC1 | 107.7% |
| CN1CCCc2c1nc1c(c2N)CCC1 | 99.68% |
| CCN(Cc1cccc(C(=O)Nc2cn(C)nn2)c1)[C@H]1COC[C@@H]1O | 20.02% |
| CCc1ccc(C(=O)O)cc1S(=O)(=O)N(C)c1cccc(C#N)c1 | -20.44% |
| O=S(=O)(Nc1cnc(N2CCOCC2)nc1)c1cccc(F)c1 | -8.595% |
| Cc1nc2c(c(NCc3ccccc3)n1)CCN(C(=O)NC(C)C)CC2 | 7.807% |
| Cc1oncc1S(=O)(=O)N1CCCC(C)(Cc2ccc3c(c2)OCO3)C1 (stereo unspecified) | -3.14% |
| CCOCC1CN(S(=O)(=O)N(C)C)Cc2cnn(C)c21.O=C(O)C(F)(F)F (stereo unspecified) | -5.434% |
